Inconclusive results are not listed. Active and inactive are the calls of the source. How the source made its calls: active means hit-call score of the fitted dose curve at least 0.9, where 1 is the maximum; inconclusive means response in the unintended direction; inactive means score below 0.9.
Read-out: xenobiotic metabolism (CYP1A2), CYP1A2 (gene 1544)
Assay: CLD_CYP1A2_6hr: CellzDirect (CLD) Gene Expression Assay for xenobiotic metabolism (CYP1A2) at 6 hours (AID 2283663);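 on AC50: potency is for induction meaning a rise in mRNA above DMSO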
Description: CLD_6hr is a cell-based, multiplexed-readout assay that uses hepatocyte, a human liver primary cell, with measurements taken at 6 hours after chemical dosing in a 96-well plate.CLD_CYP1A2_6hr is one of 16 assay component(s) measured or calculated from the CLD_6hr assay. It is designed to make measurements of mRNA induction, a form of inducible reporter, as detected with chemiluminescence signals by Quantitative Nuclease Protection Assay (qNPA) technology.Data from the assay component CLD_CYP1A2_6hr was analyzed at the endpoint, CLD_CYP1A2_6hr, in the positive analysis fitting direction relative to DMSO as the negative control and baseline of activity. Using a type of inducible reporter, gain-of-signal activity can be used to understand changes in the reporter gene as they relate to the gene CYP1A2. Furthermore, this assay endpoint can be referred to as a primary readout. To generalize the intended target to other relatable targets, this assay endpoint is annotated to the cyp intended target family, where subfamily is xenobiotic metabolism.
Human hepatocyte cultures were treated daily for two consecutive days with fresh dosing solutions containing appropriate concentrations of the 320 ToxCast chemicals (chemical identities were blinded to CellzDirect and other ToxCast collaborators), vehicle control (0.2% DMSO), and positive control inducers as summarized in Table 1. Due to the large number of treatment groups and chemicals examined, the ToxCast chemicals were divided into two groups (spanning two independent cultures of hepatocytes from separate donor preparations (Hu778: ToxCast plates 1 and 2; Hu776: ToxCast plates 3 and 4). Each preparation of human hepatocyte cultures was treated with respective vehicle control, medium only control, set of six positive controls/reference chemicals for the five hepatic receptor pathways, and a subset of eight of the ToxCast chemicals (indoxacarb, pyrithiobac-sodium, norflurazon, cyhalofop-butyl, methomyl, thiram, acetochlor, and propiconazole). These replicate data, coupled with internal replicates designed within the blinded ToxCast chemical library, provided additional data to evaluate interindividual differences between hepatocyte preparations and their potential impact on chemical profiles.Cell morphology and integrity were evaluated using phase-contrast microscopy as an indicator of hepatocyte cell health (Tyson & Green, 1987). Cultures for each treatment group (i.e., media, vehicle [0.2% DMSO], positive control inducers [multiple concentrations], and the ToxCast chemicals [multiple concentrations]) were observed and cell morphology was assessed relative to vehicle control cultures at each harvest time point (0, 6, 24, or 48 h). […] Images were evaluated at the conclusion of the study to assess changes in cell integrity and account for the effects of chemical exposure on uncharacteristic changes in concentration-dependent gene expression profiles. The results from these determinations of apparent cytotoxicity were annotated (yes/no) alongside the corresponding qNPA data for reference.At the conclusion of each treatment period, hepatocyte cultures (96-well) were washed with 1 volume of HBSS, lysed by addition of 25 ul ArrayPlate lysis buffer (HTG, Tucson, AZ), and 70 ul/well of Denaturation Oil, denatured by incubation at 95C for 10 min, and frozen at approximately -70C until analysis by nuclease protection assay (qNPA) (Roberts et al., 2007). For qNPA analysis, cell lysates were thawed at 50C for approximately 30 min, qNPA probes were added, and samples were incubated at 95C for 10 min to begin the detection process by denaturing the target RNA, dissociating the duplexes and secondary structure hybridization. At the conclusion of the hybridization period, S1 nuclease reagent was added to each sample to digest all nonprotected nucleotides at 50C for 60-90 min. […]

Compound | outcome | AC50
CCOC(=O)C(C)Oc1ccc(Oc2nc3ccc(Cl)cc3o2)cc1 (stereo not given) | inactive | 
COC(=O)c1c(Cl)nn(C)c1S(=O)(=O)NC(=O)Nc1nc(OC)cc(OC)n1 |  | 2.54 µM (active)
CCSC(=O)N(CC(C)C)CC(C)C | inactive | 
CCOC(=O)COc1cc(-n2ncc(C(F)(F)F)c(C)c2=O)c(F)cc1Cl | inactive | 
COCCO | inactive | 
OB(O)O | inactive | 
COC(=O)c1cccc(C)c1S(=O)(=O)NC(=O)Nc1nc(OCC(F)(F)F)nc(N(C)C)n1 |  | 5.98 µM (active)
CCCN(CCC)C(=O)SCC | inactive | 
N#CSCSc1nc2ccccc2s1 | inactive | 
CCCCOCCOCCOCc1cc2c(cc1CCC)OCO2 |  | 5.75 µM (active)
COc1nc(C)nc(NC(=O)NS(=O)(=O)c2ccccc2OCCCl)n1 | inactive | 
CCCCCCC(C)OC(=O)COc1nc(F)c(Cl)c(N)c1Cl (stereo not given) | inactive | 
CCNc1nc(N)nc(Cl)n1 | inactive | 
CCC(O)=C1C(=O)CC(C(=O)O)CC1=O (stereo not given) |  | 1.89 µM (active)
Oc1ccc(C(c2ccc(O)cc2)C(Cl)(Cl)Cl)cc1 |  | 0.266 µM (active)
CCCCOC(=O)C(C)Oc1ccc(Oc2ccc(C(F)(F)F)cn2)cc1 (stereo not given) | inactive | 
O=C(O)C1(C(=O)Nc2ccc(Cl)cc2Cl)CC1 | inactive | 
CCOC(=O)C(C)Oc1ccc(Oc2cnc3cc(Cl)ccc3n2)cc1 (stereo not given) | inactive | 
CCCCCOC(=O)COc1cc(N2C(=O)C3=C(CCCC3)C2=O)c(F)cc1Cl | inactive | 
S=C([S-])NCCNC(=S)[S-].[Mn+2] | inactive | 

Compound | outcome | AC50
CN(C)C(=O)Nc1ccc(Cl)c(Cl)c1 |  | 3.05 µM (active)
O=C(Nc1ccc([N+](=O)[O-])cc1Cl)c1cc(Cl)ccc1O |  | 0.163 µM (active)
CC(C)(C)[C@@H](O)[C@@H](Cc1ccc(Cl)cc1)n1cncn1 | inactive | 
CSC(=O)c1cccc2nnsc12 |  | 33.3 µM (active)
CCCN(CCC)c1c([N+](=O)[O-])cc(C(F)(F)F)c(N)c1[N+](=O)[O-] | inactive | 
CCOC(=O)[C@H](C)Oc1ccc(Oc2nc3ccc(Cl)cc3o2)cc1 | inactive | 
CCCCC(CC)CN1C(=O)C2C3C=CC(C3)C2C1=O (stereo not given) | inactive | 
COC(=O)CSc1cc(N=c2sc(=O)n3n2CCCC3)c(F)cc1Cl | inactive | 
CCCCOC(=O)[C@@H](C)Oc1ccc(Oc2ccc(C(F)(F)F)cn2)cc1 | inactive | 
CC1(C)C(C=C(Cl)Cl)C1C(=O)OCc1cccc(Oc2ccccc2)c1 (stereo not given) | inactive | 
CCCOC(=O)c1ccc(C(=O)OCCC)nc1 | inactive | 
S=C(S)NCCNC(=S)S.[Mn+2].[S-]C([S-])=NCCN=C([S-])[S-].[Zn+2] |  | 2.75 µM (active)
COC(=O)c1ccccc1S(=O)(=O)NC(=O)Nc1nc(OC(F)F)cc(OC(F)F)n1 | inactive | 
CCN(Cc1c(F)cccc1Cl)c1c([N+](=O)[O-])cc(C(F)(F)F)cc1[N+](=O)[O-] |  | 1.74 µM (active)
CCN(CC)C(=O)c1cccc(C)c1 | inactive | 
CC(C)(c1ccc(O)cc1)c1ccc(O)cc1 | inactive | 
COc1c(Cl)ccc(Cl)c1C(=O)O | inactive | 
c1ccc(Nc2ccccc2)cc1 | inactive | 
CCCOC(=O)NCCCN(C)C | inactive | 
COC(=O)c1ccccc1C(=O)O | inactive | 

— PubChem BioAssay (EPA / NIEHS)
